# Source: PubChem
# Nrf2 inh – blocks Nrf2 signaling; actives 2.1% (n = 360,000); Potency, µM (top dose mostly 46 µM), for the others: at the highest dose activity change, negative = inhibition, usual class: inhibitors; A549 ARE-Fluc reporter, luciferase luminescence, 18-24 h; further: potency means the concentration at half of the fitted maximal effect; on the % scale 0 is the no-effect control and ±100 the full control effect; nearly all actives have a fitted effect of over 60% in size
#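 A549 ARE_Fluc cells, 5000/well, 5% FBS OPTI-MEM; compounds in dose-response, 18-24 h at 37 °C/5% CO2; CellTiter-Fluor viability read (Ex 405/Em 525), then BugLite luciferase luminescence = Nrf2 activity.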
# A549 viability – kills or reduces viability of A549 cells in Nrf2 counter-screen | Potency, µM (series often up to 46 µM), inactives show top-dose activity change, negative = cytotoxicity, most hits filed as inhibitors | A549 ARE-Fluc cells, CellTiter-Fluor viability, 18-24 h | actives 0.16% (n = 390,000); further: potency means the concentration at half of the fitted maximal effect; on the % scale 0 is the no-effect control and ±100 the full control effect
#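 A549 ARE_Fluc cells in 5% FBS OPTI-MEM were exposed to compounds in concentration-response for 18-24 h at 37 deg C. Viability was read by CellTiter-Fluor fluorescence (Ex 405/Em 525) after 30 min, before the luciferase read.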
# IL2 activator – IL-2 activation; IL-2 activation reporter assay, cell-based qHTS; stimulated with anti-CD3/CD4/CD28 beads; in transgenic mouse T cells; activation, % (series mostly up to about 46 µM); actives 0.065% (n = 360,000); in the data active means activation above about 50%; inconclusive means mostly about 30% to 49%; further: 0% is about no effect
#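 First, unstimulated transgenic mouse T cells were exposed to compound for 60 min. Next, anti-CD3/anti-CD4-coated beads with anti-CD28 were added. Finally, after 18 h at 37 degrees C, EGFP and DsRed were imaged.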
# Nrf2 activator – Nrf2 pathway activation; actives 0.31% (n = 410,000); Potency, µM (series often up to 46.1 µM), inactives show top-dose activation, most hits filed as activators; AREc32 ARE-luciferase reporter (MCF7-derived line), luminescence, 24 h; further: potency means the concentration at half of the fitted maximal effect; % of control where 0% means no effect; nearly all actives have a fitted effect of over 65% in size
#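 Cells of the AREc32 ARE-luciferase line are plated in OPTI-MEM containing 5% FBS and left overnight at 37 deg C. Compounds are pinned in, incubation continues 24 hr, and firefly luciferase signal is then measured.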
# * = called active by the depositor; ? = inconclusive; . = no result shown. Hits are enriched below; roughly 2.3% of the tested compounds scored in any of these assays. Unless noted, the call rests on the fitted dose curve; in most records, active means well fitted curve in the direction sought with a large enough effect; inconclusive means small, poorly fitted or top-dose-only effect, or another doubt; inactive means no such curve, though single readings can be large; an effect the other way counts as inactive or inconclusive.
SMILES,Nrf2 inh,A549 viability,IL2 activator,Nrf2 activator
CCn1c(CNC(=O)c2ccc(OC)cc2)nnc1SCC(=O)Nc1cccc(C)c1C,20%,-15%,.,-1%
CCOC(=O)c1ccc(NC(=O)CN(C)S(=O)(=O)c2ccc(OC)cc2)cc1,-25%,-2%,70*,0%
Cc1cccc(OCc2n(CC(=O)OC3CC(C)CCC3C(C)C)c3ccccc3[n+]2C)c1 (configuration not stated),-12%,-13%,-1,-2%
Cc1ccn2c(Nc3ccccc3)c(-c3ccccn3)nc2c1,26µM*,?,1,0%
C[n+]1ccc(/C=C/c2ccc(Br)cc2)cc1,7.3µM*,?,-6,11%
Cc1ccc(C(=O)Oc2ccc(/C=C3\C(=N)N4N=C(N5CCOCC5)SC4=NC3=O)cc2)cc1,7.3µM*,5%,1,0%
COc1ccc(C2N(Cc3ccccc3)C(=O)c3ccccc3N2C)cc1COc1ccc(NC(C)=O)cc1 (configuration not stated),?,-10%,.,.
COc1ccc(Cl)cc1NC(=O)c1ncn(-c2ccccc2)n1,?,-6%,.,8.9µM*
CCCn1c2ccccc2c2cnn(CC(=O)NCC3CCN(Cc4ccccc4C)CC3)c(=O)c21,?,-17%,.,0%
CCOC(=O)N1CCN(C(=O)CN(c2cccc(Cl)c2)S(=O)(=O)c2ccccc2)CC1,?,10%,.,0%
Cc1nnsc1S(=O)c1ccc(Cl)c(Cl)c1 (configuration not stated),-17%,-9%,3,11µM*
CCCc1ccc(S(=O)(=O)N2CCN(C(C)C(=O)NCc3ccc(OC)cc3)CC2)cc1 (configuration not stated),16µM*,?,-1,3%
Cc1ccccc1-n1cnc2c(sc3nc(N4CCOCC4)c4c(c32)CCCC4)c1=O,21µM*,-17%,-1,0%
Cc1cc2c(s1)c1cnn(Cc3c(F)cc(F)cc3F)c(=O)c1n2C,6%,-3%,.,.
Cc1nc2ccc(NS(=O)(=O)c3ccc(F)c(F)c3)cc2s1,16µM*,3%,-1,2%
COc1cccc(CNC(=O)Cn2c(=O)cc(C(F)(F)F)c3c(C)nn(C)c32)c1OC,0%,-1%,.,-1%
COc1ccc(-c2cc(C(=O)Nc3c(C)nn(Cc4ccc(Cl)cc4)c3C)no2)cc1,?,?,-2,0%
Cc1ccc(NC(=O)CSc2nnc3scc(-c4ccc(Cl)cc4)n23)cc1,11%,-1%,.,4%
O=C(Cn1nnc(-c2ccccc2)n1)Nc1cccc(S(=O)(=O)N2CCCC2)c1,16µM*,-5%,0,0%
COc1ccc(OC)c(NC2=C(c3ccccc3)C(=O)c3ccccc32)c1,12%,-19%,.,-1%
Cc1cccc(N2CCN(C(=O)C3CCC(CNS(=O)(=O)c4ccc(Br)s4)CC3)CC2)c1C (configuration not stated),?,0%,.,0%
O=C(c1ccc2ncsc2c1)N1CCN(c2nc3ccccc3s2)CC1,18µM*,-19%,0,2%
CCc1ccc(C(c2ccccc2)c2c[nH]c3ccc(C)cc23)s1 (configuration not stated),3%,0%,.,18%
Cc1ccc(S(=O)(=O)Nc2ccc(Cl)cc2C(=O)c2ccc(F)cc2)cc1,?,-5%,0,0%
O=S(=O)(c1ccc2c(c1)OCCO2)C1CCN(S(=O)(=O)c2c(F)cccc2F)CC1,14%,-3%,.,.
SMILES,Nrf2 inh,A549 viability,IL2 activator,Nrf2 activator
COc1ccc(N(C(=O)c2ccccc2)S(=O)(=O)c2ccc3c(c2)n(C)c(=O)n3C)cc1,-10%,-4%,.,0%
CCCCCn1c(=O)[nH]c2cc(C(=O)NCc3ccc4c(c3)OCO4)ccc2c1=O,9%,3%,-3,0%
COc1ccc(CNC(=O)c2csc(Cc3ccc(Cl)cc3)n2)cc1,23µM*,9%,-6,3%
CCn1c(=O)c(C(=O)CN2CCCc3ccccc32)c(N)n(Cc2ccccc2)c1=O,16µM*,-3%,3,2%
O=C(Nc1ccc(Cc2ccncc2)cc1)c1ccc(S(=O)(=O)N2CCOCC2)cc1,9.2µM*,-5%,-2,0%
COc1cccc(C(=O)COc2cccc(NC(=O)c3cccc([N+](=O)[O-])c3)c2)c1,18µM*,-18%,-1,0%
CCN(CC)S(=O)(=O)c1cccc(NC(=O)c2ccc(-n3nc(C)cc3C)cc2)c1,18µM*,?,-3,1%
COc1cccc(-c2nc(SCC(=O)NC3CCCC3)c(-c3ccc(F)cc3)[nH]2)c1,18µM*,?,.,0%
Cc1ccc(Cl)cc1N1CCN(C(=O)CSc2cc(=O)n(C)c3ccccc23)CC1,16µM*,-10%,.,3%
COc1ccc(S(=O)(=O)c2c(C(=O)c3ccc(C)c(C)c3)cnc3ccc(C)cc23)cc1,-9%,-2%,.,29%
COc1ccc(CCNc2nc(-c3ccncc3)cs2)cc1OC,-30%,7%,-2,1%
Cc1cc(C)n(-c2ccc(C(=O)Nc3ccc(C)c(S(=O)(=O)N(C)C)c3)cc2)n1,18µM*,?,-4,2%
CCn1c(CNC(=O)c2ccc(OC)cc2)nnc1SCC(=O)Nc1ccccc1,-19%,2%,.,-1%
COc1ccc(CCNc2nc(-c3cccnc3)cs2)cc1OC,23µM*,-6%,-3,0%
COc1ccccc1NS(=O)(=O)c1cc(NC(=O)Nc2cccc(C)c2)ccc1N1CCCCC1,4%,0%,1,2%
COCCN(Cc1ccccc1)C(=O)c1cc(-c2ccc(OC)c(OC)c2)nc2ccccc12,18µM*,?,-1,8%
Brc1ccc(/C=N/Nc2ccccn2)cc1,?,2%,-1,13µM*
CCOc1ccccc1C(=O)Nc1nc2c(s1)CC(C)CC2 (configuration not stated),?,7%,.,4%
CN(C1CCCCC1)S(=O)(=O)c1ccc(NC(=O)CCC(=O)O)cc1,.,-5%,-1,0%
CSc1ncccc1C(=O)Nc1ccc2nc(C)sc2c1,3%,-2%,-2,0%
COc1ccc(/C=C/C(=O)c2ccc(O)cc2)cc1CN1CCOCC1,-12%,2%,-1,?
CC(C)(C)c1ccc(C(=O)N2CCN(CCNC(=O)C(=O)NCc3ccc(Cl)cc3)CC2)cc1,21µM*,?,-4,0%
O=C(CSc1ccc(-c2cccnc2)nn1)Nc1ccc(Br)cc1,7.3µM*,-14%,0,3%
CCC(C)C(=O)Nc1nc(C)c(-c2csc(Nc3ccc(Cl)cc3)n2)s1 (configuration not stated),16µM*,?,-1,4%
COc1ccc(OCC(=O)Nc2cccc3ncccc23)cc1,.,10%,0,2%
